# Measurements taken from the supplement of paper PMC7724964.
# T1: TDRD1 261-449 TUDOR (domain begin residue: 261, domain end residue: 449), Q9BXT4
# T1 chain: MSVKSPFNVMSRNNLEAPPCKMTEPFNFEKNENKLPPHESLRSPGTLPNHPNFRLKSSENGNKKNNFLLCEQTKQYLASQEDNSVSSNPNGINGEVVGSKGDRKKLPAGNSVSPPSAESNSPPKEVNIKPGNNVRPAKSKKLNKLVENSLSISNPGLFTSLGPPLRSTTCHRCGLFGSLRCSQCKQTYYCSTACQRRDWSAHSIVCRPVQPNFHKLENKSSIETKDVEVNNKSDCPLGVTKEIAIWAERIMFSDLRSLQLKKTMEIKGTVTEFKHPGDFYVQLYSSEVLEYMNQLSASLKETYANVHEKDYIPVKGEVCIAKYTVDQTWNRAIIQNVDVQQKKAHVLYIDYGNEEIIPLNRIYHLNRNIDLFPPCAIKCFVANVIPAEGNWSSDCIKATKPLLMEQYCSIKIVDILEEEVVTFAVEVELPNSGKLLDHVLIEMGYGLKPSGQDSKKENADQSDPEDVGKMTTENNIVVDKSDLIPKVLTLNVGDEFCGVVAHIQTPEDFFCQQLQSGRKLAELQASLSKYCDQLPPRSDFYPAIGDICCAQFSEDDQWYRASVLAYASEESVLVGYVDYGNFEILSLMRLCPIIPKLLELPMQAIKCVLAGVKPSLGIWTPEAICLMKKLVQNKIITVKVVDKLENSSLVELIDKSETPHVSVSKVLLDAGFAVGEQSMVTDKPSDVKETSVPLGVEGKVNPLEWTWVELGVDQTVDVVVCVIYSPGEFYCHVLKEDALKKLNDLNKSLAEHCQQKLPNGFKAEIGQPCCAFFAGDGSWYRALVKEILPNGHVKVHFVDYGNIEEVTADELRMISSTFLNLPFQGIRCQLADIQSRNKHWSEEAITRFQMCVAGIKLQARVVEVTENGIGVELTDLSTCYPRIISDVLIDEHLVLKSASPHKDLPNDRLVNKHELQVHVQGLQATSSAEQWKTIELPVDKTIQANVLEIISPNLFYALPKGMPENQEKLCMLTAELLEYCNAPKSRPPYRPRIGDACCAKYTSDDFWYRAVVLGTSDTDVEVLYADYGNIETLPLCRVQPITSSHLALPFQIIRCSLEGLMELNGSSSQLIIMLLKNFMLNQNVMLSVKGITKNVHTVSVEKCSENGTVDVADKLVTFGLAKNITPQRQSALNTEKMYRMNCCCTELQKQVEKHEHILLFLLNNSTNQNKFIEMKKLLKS
# T2: TDRKH 290-430 TUDOR+SNase (domain begin residue: 290, domain end residue: 430), Q9Y2W6
# T2 chain: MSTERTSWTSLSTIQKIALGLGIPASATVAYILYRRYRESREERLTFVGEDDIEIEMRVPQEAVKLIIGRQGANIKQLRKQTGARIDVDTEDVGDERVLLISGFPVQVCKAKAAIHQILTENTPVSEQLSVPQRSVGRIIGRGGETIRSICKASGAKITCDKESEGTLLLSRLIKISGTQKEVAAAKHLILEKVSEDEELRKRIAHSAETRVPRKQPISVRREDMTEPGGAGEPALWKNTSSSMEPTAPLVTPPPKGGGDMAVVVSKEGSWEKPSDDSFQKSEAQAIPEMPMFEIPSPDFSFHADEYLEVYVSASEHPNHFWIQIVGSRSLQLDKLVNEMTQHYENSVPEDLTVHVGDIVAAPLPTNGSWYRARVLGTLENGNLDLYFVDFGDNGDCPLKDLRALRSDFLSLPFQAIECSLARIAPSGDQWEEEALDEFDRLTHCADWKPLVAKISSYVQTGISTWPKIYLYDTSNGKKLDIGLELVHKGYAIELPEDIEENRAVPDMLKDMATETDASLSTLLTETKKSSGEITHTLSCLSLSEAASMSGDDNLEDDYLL
# T3: TERF1 58-268 TRF (domain begin residue: 58, domain end residue: 268), P54274
# T3 chain: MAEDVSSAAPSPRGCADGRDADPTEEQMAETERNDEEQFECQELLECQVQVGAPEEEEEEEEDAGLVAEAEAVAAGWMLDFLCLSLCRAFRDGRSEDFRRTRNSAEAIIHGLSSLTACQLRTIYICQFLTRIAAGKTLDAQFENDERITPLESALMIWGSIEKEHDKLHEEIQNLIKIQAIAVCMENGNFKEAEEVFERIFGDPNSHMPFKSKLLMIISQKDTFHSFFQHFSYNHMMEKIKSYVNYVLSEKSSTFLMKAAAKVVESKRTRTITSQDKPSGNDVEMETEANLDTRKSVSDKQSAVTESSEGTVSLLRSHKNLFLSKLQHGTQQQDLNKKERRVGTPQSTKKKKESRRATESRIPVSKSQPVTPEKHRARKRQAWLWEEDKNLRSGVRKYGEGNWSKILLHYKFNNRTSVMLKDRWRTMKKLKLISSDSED
# T4: TCEA2 231-299 TFIIS_C (domain begin residue: 231, domain end residue: 299), Q15560
# T4 chain: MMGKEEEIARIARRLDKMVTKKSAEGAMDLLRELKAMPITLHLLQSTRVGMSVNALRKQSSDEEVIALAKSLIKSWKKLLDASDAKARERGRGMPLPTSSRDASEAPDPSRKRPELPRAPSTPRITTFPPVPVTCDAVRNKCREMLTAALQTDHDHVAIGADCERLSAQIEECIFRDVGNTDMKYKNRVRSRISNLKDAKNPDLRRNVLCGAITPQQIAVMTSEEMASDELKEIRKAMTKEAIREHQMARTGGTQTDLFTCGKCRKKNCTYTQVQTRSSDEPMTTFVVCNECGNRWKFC
# T5: STAM 1-143 VHS (domain begin residue: 1, domain end residue: 143), Q92783
# T5 chain: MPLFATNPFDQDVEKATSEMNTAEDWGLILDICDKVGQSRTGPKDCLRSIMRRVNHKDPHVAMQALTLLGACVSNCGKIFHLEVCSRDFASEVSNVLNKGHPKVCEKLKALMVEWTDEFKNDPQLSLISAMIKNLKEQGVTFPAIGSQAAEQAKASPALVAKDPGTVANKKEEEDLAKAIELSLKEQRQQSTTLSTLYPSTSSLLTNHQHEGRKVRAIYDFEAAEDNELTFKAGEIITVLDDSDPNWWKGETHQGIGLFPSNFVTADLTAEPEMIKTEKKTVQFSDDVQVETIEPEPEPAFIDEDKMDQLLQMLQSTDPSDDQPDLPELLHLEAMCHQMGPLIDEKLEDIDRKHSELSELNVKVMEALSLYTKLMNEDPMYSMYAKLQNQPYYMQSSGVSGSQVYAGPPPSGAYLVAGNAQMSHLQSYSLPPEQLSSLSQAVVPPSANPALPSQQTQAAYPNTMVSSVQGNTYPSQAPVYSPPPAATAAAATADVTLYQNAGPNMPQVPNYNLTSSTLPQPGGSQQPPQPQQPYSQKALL
# Tests used:
# Assay in all cases: phage ELISA signal ratio (GST-PRM binding over GST background); higher = stronger binding of peptide-phage to the PRM
# [1] = target: T1, TDRD1 261-449 TUDOR (domain begin …
# Method in brief: (§1)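 Approximately 48 individual clones from selection rounds 4 and 5 were tested by phage ELISA, and those scoring positive were sequenced. They came from five rounds of selecting an M13 phage library of randomized, cysteine-free, glycine-flanked hexadecapeptides on the gene-8 major coat protein against human peptide recognition domains fused to the C-terminus of glutathione S-transferase (GST) in 96-well plates. Each figure in the table is the ELISA signal on the GST-domain fusion relative to the signal on GST alone.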
# [2] = target: TLN1 309-401 IRS (domain begin residue: 309, domain end residue: 401), Q9Y490
# Method in brief: as §1
# [3] = target: T2, TDRKH 290-430 TUDOR+SNase (domain begin …
# Method in brief: as §1
# [4] = target: TLN2 312-417 IRS (domain begin residue: 312, domain end residue: 417), Q9Y4G6
# Method in brief: as §1
# [5] = target: T3, TERF1 58-268 TRF (domain begin residue: …
# Method in brief: as §1
# [6] = target: T4, TCEA2 231-299 TFIIS_C (domain begin …
# Method in brief: as §1
# [7] = target: TOM1 1-153 VHS (domain begin residue: 1, domain end residue: 153), O60784
# Method in brief: as §1
# [8] = target: SUB1 58-127 PC4 (domain begin residue: 58, domain end residue: 127), P53999
# Method in brief: as §1
# [9] = target: T5, STAM 1-143 VHS (domain begin residue: …
# Method in brief: as §1
# TLN2 312-417 IRS (domain begin residue: 312, domain end residue: 417), Q9Y4G6, sequence (Q9Y4G6 whole entry): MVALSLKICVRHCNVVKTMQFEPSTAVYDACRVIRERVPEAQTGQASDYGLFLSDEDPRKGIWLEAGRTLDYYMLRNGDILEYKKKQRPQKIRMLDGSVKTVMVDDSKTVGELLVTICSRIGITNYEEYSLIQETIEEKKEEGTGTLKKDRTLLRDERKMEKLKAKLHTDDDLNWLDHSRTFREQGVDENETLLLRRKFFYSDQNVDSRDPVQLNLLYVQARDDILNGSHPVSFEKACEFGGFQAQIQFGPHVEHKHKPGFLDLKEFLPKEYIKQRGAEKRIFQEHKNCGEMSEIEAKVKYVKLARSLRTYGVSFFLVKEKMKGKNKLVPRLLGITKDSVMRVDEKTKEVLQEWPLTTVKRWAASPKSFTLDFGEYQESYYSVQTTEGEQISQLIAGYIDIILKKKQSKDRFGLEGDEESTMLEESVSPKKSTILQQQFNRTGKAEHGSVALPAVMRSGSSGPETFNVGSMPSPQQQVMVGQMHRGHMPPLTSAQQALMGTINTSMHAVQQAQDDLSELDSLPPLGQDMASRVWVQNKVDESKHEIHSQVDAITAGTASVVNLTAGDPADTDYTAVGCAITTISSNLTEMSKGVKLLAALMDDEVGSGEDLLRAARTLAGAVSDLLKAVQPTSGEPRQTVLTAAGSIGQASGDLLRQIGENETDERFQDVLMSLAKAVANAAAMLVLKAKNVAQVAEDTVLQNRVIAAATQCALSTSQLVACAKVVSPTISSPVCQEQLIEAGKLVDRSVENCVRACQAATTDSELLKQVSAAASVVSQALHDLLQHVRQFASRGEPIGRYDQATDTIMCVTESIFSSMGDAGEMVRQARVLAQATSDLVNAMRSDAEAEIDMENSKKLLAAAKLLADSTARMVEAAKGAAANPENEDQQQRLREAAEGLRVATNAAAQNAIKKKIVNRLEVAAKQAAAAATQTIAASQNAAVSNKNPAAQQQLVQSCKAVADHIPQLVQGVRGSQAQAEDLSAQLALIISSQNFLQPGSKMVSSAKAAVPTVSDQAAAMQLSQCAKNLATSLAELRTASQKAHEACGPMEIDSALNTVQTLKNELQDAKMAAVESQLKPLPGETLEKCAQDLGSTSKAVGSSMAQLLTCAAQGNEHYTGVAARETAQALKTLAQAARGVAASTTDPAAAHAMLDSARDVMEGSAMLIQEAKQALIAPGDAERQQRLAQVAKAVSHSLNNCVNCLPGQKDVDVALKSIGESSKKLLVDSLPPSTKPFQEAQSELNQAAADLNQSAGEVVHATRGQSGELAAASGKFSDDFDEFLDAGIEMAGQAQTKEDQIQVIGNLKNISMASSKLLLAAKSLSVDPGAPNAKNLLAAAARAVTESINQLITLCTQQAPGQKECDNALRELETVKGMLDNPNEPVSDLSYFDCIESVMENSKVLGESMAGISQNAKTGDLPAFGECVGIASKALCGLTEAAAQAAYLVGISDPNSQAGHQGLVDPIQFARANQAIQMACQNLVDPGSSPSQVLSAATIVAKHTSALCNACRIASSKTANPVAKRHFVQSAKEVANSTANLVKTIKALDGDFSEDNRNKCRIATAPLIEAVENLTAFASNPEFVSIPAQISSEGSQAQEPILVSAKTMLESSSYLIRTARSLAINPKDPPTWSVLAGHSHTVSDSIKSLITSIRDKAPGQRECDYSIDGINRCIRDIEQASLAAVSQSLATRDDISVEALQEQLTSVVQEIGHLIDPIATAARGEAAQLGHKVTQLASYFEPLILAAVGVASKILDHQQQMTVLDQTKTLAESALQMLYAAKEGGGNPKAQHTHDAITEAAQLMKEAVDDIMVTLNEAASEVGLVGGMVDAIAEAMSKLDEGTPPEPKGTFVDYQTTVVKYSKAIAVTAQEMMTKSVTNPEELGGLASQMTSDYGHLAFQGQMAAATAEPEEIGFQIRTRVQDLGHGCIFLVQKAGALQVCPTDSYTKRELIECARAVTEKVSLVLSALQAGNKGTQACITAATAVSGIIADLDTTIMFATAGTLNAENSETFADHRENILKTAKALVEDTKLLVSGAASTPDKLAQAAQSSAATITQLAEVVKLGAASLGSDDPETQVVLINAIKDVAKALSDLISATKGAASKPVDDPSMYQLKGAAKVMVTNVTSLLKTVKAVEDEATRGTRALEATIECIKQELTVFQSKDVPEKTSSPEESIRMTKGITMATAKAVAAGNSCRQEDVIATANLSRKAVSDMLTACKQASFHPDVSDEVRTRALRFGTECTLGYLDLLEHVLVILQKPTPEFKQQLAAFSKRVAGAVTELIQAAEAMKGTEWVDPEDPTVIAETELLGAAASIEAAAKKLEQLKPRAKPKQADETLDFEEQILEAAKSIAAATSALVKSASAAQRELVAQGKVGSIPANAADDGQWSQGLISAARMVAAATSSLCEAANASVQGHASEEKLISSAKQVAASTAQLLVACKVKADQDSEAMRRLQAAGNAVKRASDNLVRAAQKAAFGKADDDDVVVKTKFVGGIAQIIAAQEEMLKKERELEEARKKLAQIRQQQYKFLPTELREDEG
# TLN1 309-401 IRS (domain begin residue: 309, domain end residue: 401), Q9Y490, sequence (Q9Y490 whole entry): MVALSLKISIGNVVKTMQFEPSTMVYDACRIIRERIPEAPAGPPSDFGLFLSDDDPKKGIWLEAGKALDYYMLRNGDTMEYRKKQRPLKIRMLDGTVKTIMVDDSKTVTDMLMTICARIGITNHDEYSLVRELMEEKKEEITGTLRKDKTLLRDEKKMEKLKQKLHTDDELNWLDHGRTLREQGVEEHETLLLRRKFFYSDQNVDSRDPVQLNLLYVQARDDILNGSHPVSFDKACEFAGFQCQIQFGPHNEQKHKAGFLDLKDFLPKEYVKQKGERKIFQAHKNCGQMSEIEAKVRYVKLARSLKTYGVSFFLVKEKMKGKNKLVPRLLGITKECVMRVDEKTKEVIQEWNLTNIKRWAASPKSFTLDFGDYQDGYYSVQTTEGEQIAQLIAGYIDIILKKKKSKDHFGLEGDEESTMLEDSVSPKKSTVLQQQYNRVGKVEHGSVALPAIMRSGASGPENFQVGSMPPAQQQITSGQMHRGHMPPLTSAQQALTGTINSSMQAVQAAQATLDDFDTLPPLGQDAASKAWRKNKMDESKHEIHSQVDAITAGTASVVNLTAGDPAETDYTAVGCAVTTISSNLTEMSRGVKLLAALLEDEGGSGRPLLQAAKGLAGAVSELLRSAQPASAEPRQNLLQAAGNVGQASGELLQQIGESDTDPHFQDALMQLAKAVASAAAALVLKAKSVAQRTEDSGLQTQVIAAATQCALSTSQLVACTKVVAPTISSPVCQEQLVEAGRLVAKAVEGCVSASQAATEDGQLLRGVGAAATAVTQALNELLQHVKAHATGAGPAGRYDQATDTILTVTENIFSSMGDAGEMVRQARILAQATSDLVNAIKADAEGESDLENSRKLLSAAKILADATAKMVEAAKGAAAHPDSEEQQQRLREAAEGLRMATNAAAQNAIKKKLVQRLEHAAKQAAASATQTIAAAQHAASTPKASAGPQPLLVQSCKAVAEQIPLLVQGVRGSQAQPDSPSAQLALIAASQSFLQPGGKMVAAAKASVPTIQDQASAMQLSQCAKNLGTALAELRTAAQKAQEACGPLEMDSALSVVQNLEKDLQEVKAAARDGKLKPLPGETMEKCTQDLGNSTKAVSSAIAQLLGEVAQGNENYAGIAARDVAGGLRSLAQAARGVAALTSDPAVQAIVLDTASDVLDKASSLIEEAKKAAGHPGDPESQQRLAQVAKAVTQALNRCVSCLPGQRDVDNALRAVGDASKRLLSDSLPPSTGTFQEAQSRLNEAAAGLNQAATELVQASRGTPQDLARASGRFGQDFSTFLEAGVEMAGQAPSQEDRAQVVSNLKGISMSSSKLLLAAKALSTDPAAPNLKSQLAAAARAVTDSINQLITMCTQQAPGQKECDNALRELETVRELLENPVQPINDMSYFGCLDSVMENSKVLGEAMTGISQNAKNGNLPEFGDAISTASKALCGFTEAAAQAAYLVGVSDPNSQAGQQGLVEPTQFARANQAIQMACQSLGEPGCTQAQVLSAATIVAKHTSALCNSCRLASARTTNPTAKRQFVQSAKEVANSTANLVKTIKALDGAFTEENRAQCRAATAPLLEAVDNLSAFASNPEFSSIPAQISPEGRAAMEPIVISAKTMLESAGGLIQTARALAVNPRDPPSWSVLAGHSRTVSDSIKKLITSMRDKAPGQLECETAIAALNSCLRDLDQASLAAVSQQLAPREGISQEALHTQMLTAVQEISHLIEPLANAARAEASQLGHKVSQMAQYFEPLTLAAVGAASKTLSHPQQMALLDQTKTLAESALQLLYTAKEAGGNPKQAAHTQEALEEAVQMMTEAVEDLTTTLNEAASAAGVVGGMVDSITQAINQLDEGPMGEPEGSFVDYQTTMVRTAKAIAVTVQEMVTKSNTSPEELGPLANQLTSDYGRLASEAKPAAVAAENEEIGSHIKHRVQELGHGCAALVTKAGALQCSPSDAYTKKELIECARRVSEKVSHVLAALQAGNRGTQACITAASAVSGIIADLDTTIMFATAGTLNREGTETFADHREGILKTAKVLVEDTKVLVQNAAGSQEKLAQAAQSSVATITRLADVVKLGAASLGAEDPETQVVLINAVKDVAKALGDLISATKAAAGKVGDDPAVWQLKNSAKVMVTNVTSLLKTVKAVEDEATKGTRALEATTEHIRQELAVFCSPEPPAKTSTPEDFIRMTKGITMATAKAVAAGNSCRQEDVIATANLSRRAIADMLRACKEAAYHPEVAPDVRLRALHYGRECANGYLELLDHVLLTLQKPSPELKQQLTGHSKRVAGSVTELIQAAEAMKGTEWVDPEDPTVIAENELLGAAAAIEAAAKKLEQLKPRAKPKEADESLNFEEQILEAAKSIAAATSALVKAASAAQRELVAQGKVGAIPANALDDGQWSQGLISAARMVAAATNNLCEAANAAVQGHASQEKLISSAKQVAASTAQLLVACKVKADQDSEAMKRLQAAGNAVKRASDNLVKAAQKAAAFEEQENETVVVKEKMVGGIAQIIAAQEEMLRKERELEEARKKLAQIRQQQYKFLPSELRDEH
binder,measurement,setting,value
EPGHWMEWIWDTIELE,phage ELISA signal ratio,[1],9.32
VETQWEQWQEYGLKFS,phage ELISA signal ratio,[2],16.2
EFTMNWQYPTQYNFIQ,phage ELISA signal ratio,[2],15.3
IWDQWYEWNSEWDRLP,phage ELISA signal ratio,[1],3.57
HEQNRMDVRNDGRTGF,phage ELISA signal ratio,[3],8
MEWVEVYTKTDYAFPP,phage ELISA signal ratio,[4],17.8
HELHGHLGPYGYPAGT,phage ELISA signal ratio,[3],7.85
WNQWQEWTTDHGVLLE,phage ELISA signal ratio,[1],7.12
WTASQYWVYEDGFIPG,phage ELISA signal ratio,[4],23.7
LGHTTAEMIDYMELQW,phage ELISA signal ratio,[5],15.3
MPLHEWEAGWPWEVVG,phage ELISA signal ratio,[1],7.35
EQWTWEPMWEWMTITD,phage ELISA signal ratio,[6],5.86
EHSFLFEDWMWEGKDH,phage ELISA signal ratio,[5],5.48
MLFDDEAMYNWQWHLM,phage ELISA signal ratio,[5],12.2
REMLDYYQGVWVPPVS,phage ELISA signal ratio,[3],4.26
PWWLEYEMPITRESPV,phage ELISA signal ratio,[7],4.45
VENVYYGPYQWEGSFQ,phage ELISA signal ratio,[4],15.4
DMVWTNSFLHSHSQLV,phage ELISA signal ratio,[4],19.5
WDLNAQVEHMWQYGIA,phage ELISA signal ratio,[4],15.9
NENGSYEEHLAWTWGF,phage ELISA signal ratio,[4],17.6
DEEEWWWQFQSHQLPE,phage ELISA signal ratio,[8],8.77
WAWEDMWFMEQLESTE,phage ELISA signal ratio,[6],3.89
PNVGEWQYNLSYIWEM,phage ELISA signal ratio,[2],15.5
ELWQHWDMWNVEEPEF,phage ELISA signal ratio,[1],7.88
SFPLEFTTDYMYNLMA,phage ELISA signal ratio,[5],18.2
NQDRVWVGNSAFKSPD,phage ELISA signal ratio,[4],22
EMHWMDIWDSLLPESK,phage ELISA signal ratio,[1],7.87
QNNFIQLQEWHWLEGW,phage ELISA signal ratio,[4],11.2
NPHSHQQFMQAVENHI,phage ELISA signal ratio,[9],22.2
